RGS12 GoLoco inh: inhibitors of human Gai1-RGS12 GoLoco interaction (red fluorophore); P63096; Gai1:RGS12 GoLoco peptide FP, rhodamine, 10 min; Potency, µM (highest dose often 61.6 µM), for the others: at the highest dose activity, negative = inhibition, usual class: inhibitors; 0.44% of 230,000 active; AID 880; active means well fitted inhibition curve with a large enough effect, not every such curve was filed as active; inactive means no such curve, though single readings can be large or run the other way; further: potency means the concentration at half of the fitted maximal effect; on the % scale 0 is the no-effect control and ±100 the full control effect; nearly all actives have a fitted effect of over 30% in size
Target sequence (P63096 whole entry, looked up): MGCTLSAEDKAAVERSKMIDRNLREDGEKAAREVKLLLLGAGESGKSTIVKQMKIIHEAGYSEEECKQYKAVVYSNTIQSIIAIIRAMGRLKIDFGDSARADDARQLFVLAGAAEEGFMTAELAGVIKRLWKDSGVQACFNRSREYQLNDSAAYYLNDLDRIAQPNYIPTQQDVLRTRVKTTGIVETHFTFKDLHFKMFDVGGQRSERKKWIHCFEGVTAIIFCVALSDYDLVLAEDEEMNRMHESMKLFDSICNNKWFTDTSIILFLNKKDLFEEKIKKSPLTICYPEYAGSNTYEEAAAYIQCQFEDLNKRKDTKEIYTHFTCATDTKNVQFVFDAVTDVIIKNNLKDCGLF
HTT ATP protect: Huntington cell model cytoprotection by ATP luminescence; PC12 HTT-Q103 induced, cytoprotection, ATP luminescence, 40 h; Potency, µM (highest dose often 56.4 µM), for inactives: cytoprotection (ATP increase), most hits filed as activators; 0.14% of 230,000 active; AID 1471; further: potency means the concentration at half of the fitted maximal effect; % of control where 0% means no effect; nearly all actives have a fitted effect of over 45% in size
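Quantitative HTS on tebufenozide-induced (100 nM) PC12 cells expressing HTTQ103 exon 1–GFP; compounds tested as a concentration series; survival measured via cellular ATP.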
VDR inhibitor: vitamin D3 receptor (human) inhibition | VDR-SRC2-3 peptide fluorescence polarization, 2 h | AID 504847 | 0.93% of 400,000 active | Potency, µM, without a hit: max response, negative = inhibition, actives largely listed as inhibitors; further: potency means the concentration at half of the fitted maximal effect; on the % scale 0 is the no-effect control and ±100 the full control effect
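FP read-out; VDR + SRC2-3 coactivator peptide; 23 nl compound by pintool; 2 h RT incubation; reagents held at 4 deg C, protected from light.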
JMJD2E inh: blocks human JMJD2E demethylase activity. JMJD2E catalytic domain, FDH-coupled NADH fluorescence (FDH is formaldehyde dehydrogenase). Potency, µM (titrated, usually from 57.1 µM), without a hit: top-dose activity change, negative = inhibition, most hits filed as inhibitors. 1.6% of 230,000 active; active means well fitted inhibition curve with a large enough effect, not every such curve was filed as active; inconclusive means small, poorly fitted or top-dose-only effect, or another doubt; inactive means no such curve, though single readings can be large or run the other way;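 further: potency means the concentration at half of the fitted maximal effect; 0% = wells with enzyme and -100% = buffer wells without enzyme; nearly all actives have a fitted effect of over 50% in size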
Coupling enz: coupling enzyme interference in Giardia aldolase counter-screen; coupling enzyme system counterscreen, AmpLite Red fluorescence; activity change, negative = inhibition, % at 58.2 µM, hits read low; 0.67% of 290,000 active; AID 2472; in the data active means activity change below about -30%; further: on the % scale 0 is the no-effect control and ±100 the full control effect
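Counterscreen lacking aldolase: glyceraldehyde-3-phosphate coupling-enzyme reagent preincubated 10 min at RT with compound (at 57.5 uM final), then substrate/coupling system with AmpLite Red added; fluorescence read at 525/598 nm after 20 min RT.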
HttQ103 aggreg: reduces HttQ103-GFP aggregates in PC12 cells; PC12 HttQ103-GFP aggregates, Acumen cytometry, 40 h; Potency, µM (titrated, usually from 46.1 µM), for inactives: top-dose activity change, negative = inhibition, most hits filed as inhibitors; 1.1% of 220,000 active; AID 1688; further: potency means the concentration at half of the fitted maximal effect; on the % scale 0 is the no-effect control and ±100 the full control effect; nearly all actives have a fitted effect of over 60% in size
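Read-out: GFP aggregate count by laser scanning cytometer (488 nm excitation, 500-530 nm emission, 1–25 µm objects >6 SD above background). Cells: PC12, inducible HTTex1-Q103-GFP, 100 nM tebufenozide; compounds titrated.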
The depositor's hits bear a star; ? = inconclusive; · = no result given; ! = a repeat was not active; [ ] = dose if it differs, or a comment. An excerpt weighted towards active compounds, which were near 2.3% of everything screened. Unless noted, the call rests on the fitted dose curve; in most records, active means well fitted curve in the direction sought with a large enough effect; inconclusive means small, poorly fitted or top-dose-only effect, or another doubt; inactive means no such curve, though single readings can be large; an effect the other way counts as inactive or inconclusive.

SMILES | RGS12 GoLoco inh | HTT ATP protect | VDR inhibitor | JMJD2E inh | Coupling enz | HttQ103 aggreg
N#C/C(N)=C(/N)C#N | 9.6% | -6.2% | 8.4% | · | · | ·
O=C(Cc1ccccc1)N1CCN(Cc2ccc([N+](=O)[O-])cc2)CC1 | -36.3% | · | -1.6% | ? | 2.2 | -22.3%
O=C(O)Cc1cnc[nH]1 | -4.8% | -20.8% | 4.2% | 14.1µM* | · | ·
COc1ccc(C(=O)O[C@H]2CC[C@@]3(C)[C@H]4CC[C@H]5[C@]3(C[C@]3(O)[C@H]6CN7C[C@H](C)CC[C@H]7[C@](C)(O)[C@]6(O)[C@H](O)C[C@]53O)O[C@]24O)cc1OC | 8.2%[14.2 µM] | 7.0%[10 µM] | · | · | · | ·
Oc1cc(O)c2c(c1)OC(c1cc(O)c(O)c(O)c1)C(O)C2 (stereo not drawn) | -26.5% | -57.9% | ? | 1.41µM* | -19.2 | ·
CSC([N-]/N=C/c1cccc(C)n1)=[S]=[Cu].CS[C@H]([S-])[N-]/N=C/c1cccc(C)n1 | · | -99.8%[10 µM] | · | · | · | ·
Cc1cc(C(=O)CN2CCCC2)c(C)n1-c1ccc(F)cc1 | 13.1% | 3.4%[10 µM] | -6.1% | ? | 0.3 | -15.7%[9.22 µM]
Cc1ccc(-c2cc(-c3ccc(C)cc3)[n+](C)o2)cc1 | -9.0% | · | -8.5% | ? | 0.2 | 3.16µM*
CC[N+](C)(CC)CCCCOc1ccc2c(c1)C(=O)c1cc(OCCCC[N+](C)(CC)CC)ccc1-2 | 11.2µM* | 14.2%[10 µM] | -16.1% | -18.1% | -0.9 | 3.9%[9.22 µM]
CC(=O)OC1CC(OC(C)=O)[C@]2(C)C(CC(OC(C)=O)[C@]3(C)C2CC[C@@]2(C)C(c4ccoc4)C[C@H]4O[C@]432)C1(C)C (stereo partly drawn) | 10.7% | -75.1% | 1.0% | ? | -0.2 | ·
CCOC(=O)CNC(=O)CSP(=S)(OCC)OCC | 1.3% | -0.8% | -19.4% | -0.2% | 0.0 | 4.8%[9.22 µM]
COc1cc(C=C(C#N)C#N)cc(O)c1O | 17.3% | 11.2%[1.9 µM] | · | 11.2µM* | · | ·
CN1C(=O)NC(=O)/C(=C\c2ccc([N+](=O)[O-])o2)C1=O | 23.8% | -40.0% | ? | ? | -19.0 | -1.3%
CC[C@H](C)[C@H](NC(=O)CN)C(=O)N[C@@H](CC(C)C)C(=O)NCC(=O)N[C@@H](Cc1ccccc1)C(=O)N[C@H](C(=O)N[C@@H](Cc1ccccc1)C(=O)N[C@H](C(=O)N[C@@H](CC(C)C)C(=O)O)[C@@H](C)O)C(C)C | · | · | -0.2% | · | 2.2 | ·
CCCCCCCCCCCCCCOS(=O)(=O)O | · | · | 28.2µM* | · | 9.9 | ·
CCCN1CCc2cccc3c2C1Cc1ccc(O)c(O)c1-3 (stereo not drawn) | 21.7% | -25.8% | -0.9% | ? | · | ·
COc1ccc(/C=C2/C(=O)N(c3ccccc3)N=C2C)cc1 | · | · | 89.1µM* | · | · | ·
CN(C)C(=S)SC(=S)N(C)C | 1.1% | -97.2% | 28.2µM* | · | -1.2 | 3.16µM*
CN(C)C(=S)SSC(=S)N(C)C | 3.16µM*! | -309.3% | 2.51µM*! | 25.1µM* | -44.8*! | 1µM*!
N#CC(C#N)=Cc1ccc(O)c(O)c1 | -4.5% | 37.9% | 50.1µM* | 7.94µM* | 6.8 | 5.0%
CN[C@@H](Cc1c[nH]c2ccccc12)C(=O)O | -1.0% | -2.3%[1.9 µM] | -1.6% | ? | -1.5 | ·
COc1ccc(CN2Cc3cnnn3-c3ccccc3C2C#N)cc1 (stereo not drawn) | · | · | 20µM* | · | · | ·
CCCN1CCc2cc(O)cc3c2[C@H]1Cc1ccc(O)c(O)c1-3 | · | -12.6%[1.9 µM] | 5.01µM*! | · | · | ·
N#CC(=Cc1ccc(O)c(O)c1)C(N)=S | 27.8% | · | · | 8.91µM* | · | ·
CCCCCCCCCCCC[N+](C)(C)CCOc1ccccc1 | 16.3% | -218.7% | 31.7% | · | · | ?
SMILES | RGS12 GoLoco inh | HTT ATP protect | VDR inhibitor | JMJD2E inh | Coupling enz | HttQ103 aggreg
O=C1NC(=O)N(c2ccc(Br)cc2)C(=O)/C1=C/c1ccsc1 | 30.1% | -18.2% | 44.7µM* | -9.1% | 2.3 | 14.3%
CCOC(=S)SSC(=S)OCC | · | 25.0% | 50.1µM* | · | · | -7.0%
c1cc(Cc2cnc[nH]2)ccn1 | 3.4% | 6.4% | 5.3% | -4.7% | 0.1 | ·
CCn1cnc2c(Nc3cccc(Cl)c3)nc(N[C@@H]3CCCC[C@H]3N)nc21 | · | -59.4%[1.9 µM] | · | · | · | ·
CN(C)c1ccc(C=C(C#N)C#N)cc1 | -4.4% | 14.6%[1.9 µM] | -1.6% | 6.8% | -1.0 | 15.1%
CCOC(=O)CC(SP(=O)(OC)OC)C(=O)OCC (stereo not drawn) | -24.7% | -68.1% | · | · | · | ·
O=C1C=CC(=O)c2c1ccc1c2ccc2ccccc21 | -20.3%[21.6 µM] | -0.5%[40.3 µM] | 3.16µM* | 3.5%[25.5 µM] | -28.1 | ·

High-throughput results: PubChem BioAssay, National Center for Advancing Translational Sciences (NCATS)
